In PubChem BioAssay AID1745850 (National Center for Advancing Translational Sciences (NCATS), 2022) one finds Potency data, which are given here for 62 compounds.

Screen size: about 2,100 compounds; about 260 (12%) were called active. Not shown: some 58% with an inconclusive outcome. The call rests on the fitted dose curve; in most records, active means well fitted cell-killing curve with a large enough effect; inconclusive means small, poorly fitted or top-dose-only effect, or effect the other way; inactive means flat fitted curve, though single readings scatter. This is one part of the list. A call without a number means that no potency is given here.
Potency means the concentration at half of the fitted maximal effect.

The nature of this experiment: Viability Counterscreen for Confirmatory qHTS for Inhibitors of ATXN expression. Further: nearly all actives have a fitted effect of over 50% in size. As to conditions: HEK-293 ATXN2-luc cells viability, CellTiter-Fluor, 24 h. An excerpt:
PI: Daniel Scoles Ph.D. University of Utah School of Medicine, Salt Lake City, Utah MLPCN Grant: NS073009 Spinocerebellar ataxia type 2 (SCA2) is a multisystem neurodegenerative disease caused by a dominantly acting mutation leading to expansion of a polyQ domain in the ataxin-2 protein (ATXN2). SCA2 patients develop progressive ataxia and later lose function in other neuronal systems. Prominent parkinsonian signs develop in some patients. Like many neurodegenerative disorders, no symptomatic or disease-modifying treatments are known. The primary objective of the proposed research is to identify compounds inhibiting ATXN2 expression and to test them for efficacy in SCA2 mouse models. We have developed a cell-based assay paired with an in vivo mouse model using identical luciferase expression constructs. This approach takes advantage of an ATXN2-luciferase transgene, with the luciferase gene flanked by the upstream and downstream portions of the ATXN2 gene. Here we describe a 5-7 dose quantitative high thoroughput screen (qHTS) for compounds lowering ATXN2 expression. We screened the NIH Molecular Libraries Small Molecule Repository (MLSMR) and NCGC's mechanistically annotated (MIPE) and drug repurposing (NPC) collections of compounds for lowering expression of an ATXN2-luciferase reporter in HEK-293 cells. The assay is a multiplexed cell viability assay to ensure target reduction in the absence of cytotoxicity. Secondary qHTS assays included a CMV-luciferase reporter expressed in HEK-293 cells as well as a biochemical assay using recombinant luciferase to detect inhibitors of the reporter enzyme. Compounds that inhibit ATXN2 expression but is not cytotoxic were selected for confirmatory and secondary screens.
PROTOCOL TABLE (as described by Inglese J, Shamu CE and Guy RK. 2007) SEQUENCE No. (e.g., 1, 2, 3, etc.); […] (e.g., Cells, Incubation, Reagent, etc.); VALUE; DESCRIPTION. 1; Cells; 4 uL; white, solid bottom, 1536-well Greiner assay plate. 2; Incubation; 2 hr; 37 degree C in 5% humidified CO2. 3; Compounds; 23 nL; Kalypsis pintool (Wako USA) equipped with a 1536-well pin head. 4; Incubation; 24 hr; 37 degree C in 5% humidified CO2. 5; Reagent; 1 uL; Gly-Phe-7-Amino-4-trifluoromethylcoumarin. 6; Incubation; 30 min; 37 degree C in 5% humidified CO2. 7; Detection; Fluorescence; ViewLux plate reader (PerkinElmer). 8; Reagent; 3 uL; SteadyGlo luciferase solution (Promega). 9; Incubation; 5 min; room temperature. 10; Detection; Luminescence; ViewLux plate reader (PerkinElmer). NOTES (numbers refer to Sequence numbers above) 1. S2 cells expressing ATXN2-luciferase reporter were suspended in phenol-red free DMEM and dispensed in assay plates using a Multidrop Combi dispenser (Thermo Fisher Scientific). Wells containing medium only were plated on each plate, and values were used to normalize (100% inhibition) in the luciferase and CellTiter-Fluor assays. 2. Assay plates were incubated. Evaporation was prevented by covering assay plates with metal lids containing holes to allow gas diffusion. 3. Compounds were added in a dose response manner with the final concentrations of 57, 11.4, 2.28, 0.46, 0.091, 0.018, 0.0037 uM. Vehicle-only plates, with DMSO being pin-transferred to columns 5-48, were inserted uniformly at the beginning and the end of each library to monitor and record any shifts in assay performance. 5. 125 uM Gly-Phe-7-Amino-4-trifluoromethylcoumarin (MP Biomedicals) working concentration was used at a final concentration of 25 uM. 7. To assess cell viability; the assay plates were read using the ViewLux high-throughput CCD imager (PerkinElmer), wherein single end-point fluorescence measurement was acquired (excitation 405/10; emission 540/25 nm). 8. Detection reagent SteadyGlo Luciferase (Promega) was added to the assay plate. 10. Luminescence is then measured on the ViewLux imager equipped with a clear emission filter using a 2 sec exposure. […]
With `CN(Cc1cnc2nc(N)nc(N)c2n1)c1ccc(C(=O)NC(CCC(=O)O)C(=O)O)c2ccccc12` (configuration not stated), the Potency result is “inactive”.

`COc1ccc(/C=C/C(=O)c2ccc([N+](=O)[O-])o2)cc1OC`: the Potency was 8.91 µM (active).

Regarding `CCN(CC)S(=O)(=O)c1ccc(N/N=C/c2cc(OC)ccc2O)nc1`, the Potency entry is “inactive”.

For the compound `O=C(CN1CCN(C(=O)c2ccc(-c3nc4ccccc4s3)o2)CC1)Nc1ccccc1Cl`, the Potency was 3.55 µM (active).

In the case of `C[C@@H]1ON(C)[C@H]2C[C@H]3c4[nH]c5ccc(-c6ccc7c(c6)OCO7)cc5c4CCN3C(=O)[C@@H]12`, the Potency result was “inactive”.

Regarding `Cc1ccc(-c2nnc(N3CCC(C)CC3)c3ccccc23)cc1C`, the Potency result was “inactive”.

For `CCOc1ccccc1C(=O)Nc1ccc2nc(N3CCN(c4ncccn4)CC3)cc(C)c2c1`, the Potency was 11.2 µM (active).

Regarding `Cc1cc([N+](=O)[O-])nn1Cc1ccc(C(=O)N/N=C/c2ccc(O)cc2O)cc1`, the Potency was 10 µM (active).

`COc1cc(Nc2ncc3c(n2)CCN(C(=O)Nc2ccc(C(C)C)cc2)C3)cc(OC)c1OC`: the Potency result was “inactive”.

As to `Cc1[nH]c(=O)c(C(=O)/C=C/c2ccccc2)c2c1CCCC2`, the Potency was 20 µM (active).

Regarding `CC1(C)Cc2c(ccc3ccccc23)C2=C(C(=O)N3CCCC3)C(=O)C(=O)N21`, the Potency result is “inactive”.

In the case of `CSc1sc(C(=O)NN)c2c1C1(CCC2)SCCS1`, the Potency entry is “inactive”.

Regarding `CCCNC(=O)c1ccc2c(=O)c(O)c(-c3ccc(C)cc3)[nH]c2c1`, the Potency entry is “inactive”.

On to `CCc1ccc(-c2nc(CS(=O)CC(=O)NCc3ccco3)c(C)o2)cc1` (configuration not stated), for which the Potency entry is “inactive”.

Regarding `CC(NC(=O)Nc1cccc([N+](=O)[O-])c1)c1ccc2c(c1)OCO2` (configuration not stated), the Potency entry was “inactive”.

As for `O=C(Nc1cccc(S(=O)(=O)C(F)F)c1)c1ccc(Cl)c(S(=O)(=O)N2CCOCC2)c1`, the Potency was 28.2 µM (active).

For the compound `CC[C@@H]1C(c2cccc(Cl)c2)=NN(c2ccc(Br)cc2)[C@H]1C(=O)N1CCOC1=O`, the Potency result was “inactive”.

For the compound `OCCNc1c2ccccc2nc2c(F)c(F)c(F)c(F)c12`, the Potency result is “inactive”.

`O=C(Nc1ccc(NC(=O)c2ccc(Cl)cc2Cl)cc1)c1cccs1`: the Potency result is “inactive”.

As to `O=c1c2c(nc3c(-c4cccc(Br)c4)c[nH]n13)CCCC2`, the Potency was 12.6 µM (active).

In the case of `CC(/C=C/c1ccc2c(c1)OCO2)=N\NC(=O)c1cccc([N+](=O)[O-])c1`, the Potency entry was “inactive”.

Regarding `O=c1[nH]c(CN2CCN(c3ncccn3)CC2)nc2c(Br)cc(Br)cc12`, the Potency entry was “inactive”.

Take `CCOc1ccccc1NC(=O)N1CCC(c2nc3ccccc3[nH]2)CC1`: the Potency entry was “inactive”.

For `Oc1ccc(C2CNCc3sccc32)cc1O` (configuration not stated), the Potency result is “inactive”.

`COc1cccc(/C=N/n2c(N)c(S(=O)(=O)c3cccs3)c3nc4ccccc4nc32)c1OC`: the Potency was 22.4 µM (active).

Regarding `Cc1ccc(-c2nc3ccc(Cl)cn3c2CC(C)(C)C)cc1`, the Potency result is “inactive”.

For the compound `Cc1cc(C(=O)N/N=C/c2cc(Br)ccc2OC(=O)c2ccccc2)n[nH]1`, the Potency result is “inactive”.

As for `CC(=O)c1ccc(S(=O)(=O)N2CCN(CCOc3ccc(Br)cc3)CC2)cc1`, the Potency result is “inactive”.

In the case of `O=C(CSc1nc2ncc(Br)cc2[nH]1)Nc1ccccc1-c1ccccc1`, the Potency entry is “inactive”.

With `COc1ccc(OCCNC(=O)C2(C)CCN2Cc2ccc3ccccc3c2)cc1` (configuration not stated), the Potency entry is “inactive”.

Regarding `COc1cccc(C(NC(C)=O)c2ccc3cccnc3c2O)c1` (configuration not stated), the Potency was 8.91 µM (active).

On to `O=C1Nc2c(Br)cc(Br)c3cccc1c23`, for which the Potency result is “inactive”.

For `O=C(CN1C(=O)c2ccccc2S1(=O)=O)c1ccc(Cl)cc1Cl`, the Potency result is “inactive”.

Consider `Cc1ccc(C)n1-c1ccc(C(=O)N2CCC(C(N)=O)CC2)cc1`, for which the Potency entry was “inactive”.

For `CCCCn1c(/C=N/Nc2nc3ccccc3[nH]2)nc2ccccc21`, the Potency result was “inactive”.

As for `O=C(COc1ccc(F)cc1)N/N=C/c1cccc2cccnc12`, the Potency result is “inactive”.

As to `CCOc1ccc(S(=O)(=O)NCCC(=O)N2CC=C(c3ccccc3)CC2)cc1`, the Potency result is “inactive”.

In the case of `CCn1c2ccccc2c2cc(NC(=O)COC(=O)Cc3cn4ccsc4n3)ccc21`, the Potency result was “inactive”.

Turning to `COc1cccc(CN2CCC2(C)C(=O)Nc2cccc3cccnc23)c1OC` (configuration not stated), the Potency result is “inactive”.

Turning to `CC(=O)C(C(C)=O)c1c(Cl)c(O)c(O)c2c(C(=O)c3ccccc3)coc12`, the Potency was 12.6 µM (active).

As to `O=C(c1ccco1)N1CCN(c2ncnc3scc(-c4cccs4)c23)CC1`, the Potency entry was “inactive”.

As to `CCn1c(/C=C/c2ccc([N+](=O)[O-])o2)nc2ccccc2c1=O`, the Potency was 10 µM (active).

As for `Cn1nnnc1Sc1ncnc2scc(-c3ccc[nH]3)c12`, the Potency is 12.6 µM (active).

`Cc1nn(-c2ccccc2)c2nc(-c3cccs3)cc(C(=O)NN)c12`: the Potency entry was “inactive”.

`O=C(NCc1ccco1)c1ccc(-c2cccc(Cl)c2)o1`: the Potency result is “inactive”.

On to `c1ccc2c(c1)c1c(c3ccccc32)CN2CCCC2C1` (configuration not stated), for which the Potency entry is “inactive”.

Regarding `Cn1c(N)c(C(=O)Nc2ccc(-c3ccccc3)cc2)sc1=S`, the Potency result is “inactive”.

As to `O=C(NCC(=O)N1CC(O)CC1C(=O)N1CCCC1C(=O)OCc1ccccc1)OCc1ccccc1` (configuration not stated), the Potency result is “inactive”.

For the compound `CC1CCCCC1NC(=O)/C(C#N)=C/C=C/c1ccccc1[N+](=O)[O-]` (configuration not stated), the Potency was 2.82 µM (active).

`COc1ccc(CN(C)C(=O)c2cccc(NC(=O)CC3SC(N4CCCCC4)=NC3=O)c2)c(OC)c1` (configuration not stated): the Potency was 35.5 µM (active).

With `COc1ccc(C2CC(c3ccccc3Cl)=NN2c2ccc(S(N)(=O)=O)cc2)cc1` (configuration not stated), the Potency result was “inactive”.

Consider `Cc1ccc(-c2cc(C(=O)NCCCN3CCOCC3)no2)cc1`, for which the Potency entry was “inactive”.

Consider `O=C(/C=C/c1ccc(Cl)cc1)Nc1ccc(CN2CCOCC2)cc1`, for which the Potency entry is “inactive”.

Turning to `C[C@@H]1CC=C[C@@H]2[C@H]1C(=O)N(Cc1ccccc1)[C@H]2c1ccccc1Br`, the Potency result is “inactive”.

For `COc1ccc(C(=O)Nn2c(SCC(=O)c3ccccc3)nc3ccccc3c2=O)cc1`, the Potency result was “inactive”.

As for `Cc1c(N=C2N=C(NC(=O)c3ccc(F)cc3)c3ccccc32)c(=O)n(-c2ccccc2)n1C`, the Potency entry is “inactive”.

Consider `Cc1ccc(-c2c(C#N)c(N)n3c(nc4ccccc43)c2C#N)cc1`, for which the Potency entry is “inactive”.

Take `Cn1nc(C(=O)N2CCN(c3ccc(Cl)cc3)CC2)c2c1-c1ccccc1S(=O)(=O)C2`: the Potency entry was “inactive”.

Take `CCCNC(=O)c1ccc2c(=O)c(O)c(-c3cccc(Br)c3)[nH]c2c1`: the Potency entry is “inactive”.

Turning to `COC(=O)C1=C(C)N(Cc2ccccc2)C(=NCCc2cccnc2)N[C@H]1c1ccc(Br)cc1`, the Potency was 22.4 µM (active).

In the case of `Cn1c2c(c(=O)[nH]c1=O)C(c1cccc(O)c1)C1=C(N2)c2ccccc2C1=O` (configuration not stated), the Potency is 22.4 µM (active).

As for `Cc1ccc(Cn2ncc3c(NN)ncnc32)cc1`, the Potency entry was “inactive”.
